This is a sample that favours compounds with a hit; in the whole collection about 12% have one here.
PostGolgi ctrl: growth inhibition of yeast control strain, primary screen, counter-screen for post-Golgi transport modulator project. actives 5% (n = 98,000). inhibition, % at 10 µM. AID 738, 2007. efflux-deficient yeast background strain, growth absorbance A615, 16 h
PLAP act: PLAP enzyme activators, biochemical, luminescence, HTS | Alkaline phosphatase, placental type (Homo sapiens), P05187 | purified PLAP enzyme, luminescent substrate read-out; stronger effect = higher value | activation fold at 20 µM | actives 1.2% (n = 96,000) | AID 696, 2007; in the data active means activation fold above about 2
PostGolgi yeast: phenotypic screen on post-Golgi transport, primary screen; post-Golgi transport phenotypic cell assay; inhibition, % at 10 µM; actives 0.9% (n = 98,000);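 further: yeast cells grown in 1536-well plates; yeast grown about 18 h at 30C before absorbance read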
Cav3 T inh: Cav3.2 calcium influx blockers – cell-based, Fluo-4 calcium fluorescence, FDSS, MLSMR library, primary screen | actives 4% (n = 100,000) | B-score at 10 µM | Cav3.2-expressing cells; stronger effect = lower value | AID 449739, 2010;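 active means single-dose well whose peak fluorescence ratio is a statistical outlier from its plate by either plate-standardised score or position-corrected B-score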
D1 mod: D1 CRE-luciferase signal change, two-sided – cell-based, HEK293 D1, dopamine EC30, D1 allosteric modulator project, primary screen; dopamine EC30 potentiation; actives deviate in either direction; AID 641, 2007; B-score at 10 µM; actives 5.9% (n = 58,000);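 active means luminescence count or its row- and column-corrected plate score outside the 99.7% band of the plate's sample wells, on either side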
DAT uptake mod: changed hDAT dopamine uptake under cocaine IC80, either direction, primary screen, cocaine antagonist project, cell-based, LLC-PK1 hDAT, [14C]-dopamine uptake, MLSMR | B-score at 10 µM | LLC-PK1 hDAT cells, [14C]-dopamine uptake with cocaine IC80; actives deviate in either direction | AID 449768, 2010 | Sodium-dependent dopamine transporter (Homo sapiens), Q01959 | actives 1.3% (n = 110,000);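 active means Z score or B-score, a plate-position-corrected score, falls beyond the plate's 99.7% confidence bounds, in either direction; inactive means both scores lie inside the 99.7% bounds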;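 further: scored against the spread of the other compound wells on the same plate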
Numbers without * were called inactive; nt = not tested or not shown. Unless noted, no stated cut-off is given here; in the data, active means inhibition above about 30%; inactive means the rest.

SMILES | PostGolgi ctrl | PLAP act | PostGolgi yeast | Cav3 T inh | D1 mod | DAT uptake mod
O=S1(=O)CC(O)C(N2CCC(c3ccccc3)CC2)C1 (stereo not drawn) | 45* | 1 | 5 | 0.56 | -0.5 | -0.12
O=C(CCC1CCCCC1)NCCN1C2=NC[C@@H](Cc3ccccc3)N2C[C@H]1Cc1ccc(O)cc1 | nt | nt | nt | -2.2 | nt | 0.0027
Cc1cccc(-n2nnnc2SCc2csc(-c3ccccc3)n2)c1 | nt | nt | nt | -3.3* | 2.1 | -0.41
CC(=O)c1cccc(NC(=O)CN(c2ccc(C)cc2)S(=O)(=O)c2cccc3nonc23)c1 | 34* | 1.2 | -4 | -1.5 | -0.77 | 1.1
O=C(NCN1C(=O)C2C3C=CC(C3)C2C1=O)Nc1nccs1 (stereo not drawn) | -1 | nt | 7 | -0.2 | -0.67 | -0.54
COCCCn1c(SCC(=O)N2CC(=O)Nc3ccccc32)nnc1-c1ccoc1C | 8 | 1.4 | -4 | -0.22 | 0.3 | -2.4*
Cc1nnc(-c2cccc(Br)c2)c2cn(-c3ccccc3Cl)nc12 | 27 | 1.1 | 102* | -1.1 | nt | 0.027
COc1ccc(CCN(C(=O)C(F)(F)F)C(C(=O)NC2CCCCC2)c2ccc(C)s2)cc1OC (stereo not drawn) | 4 | 1.5 | 4 | -0.14 | nt | 0.23
COc1ccc(CCn2c(-c3ccco3)nc3nc4ccccc4nc32)cc1 | 19 | 1.6 | 0 | -0.78 | 0.75 | -0.81
CC(C)C(=O)Nc1cccc(C(=O)Nc2nccs2)c1 | 9 | 1.3 | -3 | 0.95 | -0.19 | -0.03
CCOc1nnnc2c1sc1nc(N3CCOCC3)c3c(c12)CCCC3 | 9 | 1.3 | -4 | 0.33 | nt | nt
CC1(C)Cc2c(sc3c2c(=O)n(Cc2ccccc2)c2nncn32)CO1 | nt | 1.4 | nt | nt | 0.79 | nt
Fc1ccc(-c2nnc(CN3CCC(c4nc5ccccc5s4)CC3)o2)cc1 | 38* | 0.9 | 16 | -0.34 | -0.93 | -0.042
O=C1C(=O)N(CCCN2CCOCC2)C(c2ccccn2)/C1=C(\O)c1ccc2c(c1)OCCO2 (stereo not drawn) | nt | nt | nt | nt | -0.36 | nt
COc1ccc(N2CCN(c3cc(=O)n(Cc4ccc(F)cc4)c(=O)[nH]3)CC2)cc1 | 8 | 1.4 | -11 | -4.9* | -0.37 | 1.5
CCOC(=O)CCc1c(C)c2ccc(OCC(=O)N(CC)CC)c(C)c2oc1=O | -7 | 1.5 | 4 | 0.7 | -0.0045 | 2.7*
Cc1ccc(N(CC(=O)O)S(=O)(=O)c2cccc3nonc23)cc1 | 9 | 1 | -3 | 0.58 | nt | 0.014
CCCCNC(=O)CN(c1cccc(Br)c1)S(C)(=O)=O | nt | nt | nt | 0.74 | nt | -1.2
C=CCn1c(-c2cccs2)nc2nc3ccccc3nc21 | 9 | 0.8 | -2 | 1.2 | 0.85 | 1.3
COc1ccc(NC(=O)C2CC(=O)OC23CCOC(C)(C)C3)cc1 (stereo not drawn) | -4 | 1.2 | 0 | 0.57 | nt | -0.42
CCCCc1c(C)nn(-c2nnc3c4ccccc4n(CC)c3n2)c1C | 58* | 1.3 | 4 | -1.9 | -1.4 | 1.1
Cc1ccc(CN(C(=O)c2cc(=O)c3cc(Cl)c(C)cc3o2)C2CCS(=O)(=O)C2)cc1 (stereo not drawn) | 19 | 1.3 | 3 | -1.3 | nt | -0.43
CCC(C)N(C(=O)Cn1nnc2ccccc21)C(C(=O)Nc1ccc(F)cc1)c1cccc(OC)c1 (stereo not drawn) | 9 | 1.3 | 10 | -1.9 | nt | 0.34
Cc1cccc(N=Nc2c(N)n[nH]c2-c2ccc(Cl)cc2)c1 | 34* | 1 | 5 | 1.2 | nt | 0.11
Cc1nc(SCC(=O)c2ccc(F)cc2)n[nH]1 | -2 | 2.3* | -2 | 0.45 | 0.17 | 0.018
SMILES | PostGolgi ctrl | PLAP act | PostGolgi yeast | Cav3 T inh | D1 mod | DAT uptake mod
COC(=O)C1=C(C)N(CCc2cc(OC)c(OC)c(OC)c2)C(=O)N[C@H]1c1ccccc1 | nt | nt | nt | -0.46 | nt | 0.67
COc1ccc(S(=O)(=O)Nc2ccc(S(=O)(=O)N3CCCC3)cc2)cc1 | 7 | 1.2 | 5 | -0.075 | nt | 0.015
Cc1ccc(CC(=O)N2CCN(c3cccc(C(F)(F)F)c3)CC2)cc1 | 20 | 1 | 0 | -5.4* | nt | 1.1
Cc1ccc(S(=O)(=O)N2CCC(C(=O)N3Cc4ccccc4C3)CC2)cc1 | 37* | 1.1 | 15 | 0.57 | 1.1 | 0.0063
CC(C)COc1ccc(-c2nnc(-c3ccco3)o2)cc1 | 13 | 1.2 | 1 | -0.98 | -5.5* | 0.57
O=C1NC(=Nc2ccccc2)S/C1=C\c1cccn1-c1ccccc1 | 15 | 1.7 | 2 | -0.091 | nt | -2.6
O=C(NCCC1=CCCCC1)c1ccc2c(c1)N(Cc1ccccc1)C(=O)CS2 | 14 | 1.1 | -9 | -3.9 | nt | 1.9
COc1ccc(CCN2C(=O)C(O)=C(C(=O)c3ccco3)C2c2cccs2)cc1OC (stereo not drawn) | 12 | 1.2 | 2 | -0.69 | -0.44 | -3.3*
COc1ccc(CC(=O)Nc2cccc(-c3nnc(-c4ccccc4)o3)c2)cc1OC | 22 | 1.2 | 4 | 0.54 | -2.3 | 2.7*
COc1cccc(-c2csc(N3CCN(S(=O)(=O)c4ccc(F)cc4)CC3)n2)c1 | 37* | 1.4 | -1 | 0.022 | nt | 0.1
Cc1cc(=O)[nH]c(S/C=C/c2ccccc2)n1 | 24 | 0.9 | -4 | -0.02 | -2.7 | 0.29
CC1CCN(c2ccc(/C=N/n3nnnc3N)cc2[N+](=O)[O-])CC1 | -1 | 0.7 | 0 | 0.44 | nt | -0.012
COc1ccc(C(=O)n2c(-c3ccco3)nc3ccccc32)cc1 | 33* | 1.2 | 6 | -1.7 | 2.3 | -0.99
Cc1cc(-c2ccco2)n(CC(=O)O)n1 | 1 | 1 | -4 | 0.85 | -4.3* | -0.21
c1ccc(N2CCN(c3nnc(Cc4cccnc4)c4ccccc34)CC2)nc1 | 25 | 1.3 | 0 | -0.59 | nt | 0.26
CNC(=O)c1[nH]cnc1C(=O)N[C@@H](Cc1ccccc1)C(=O)OCc1ccccc1 | nt | nt | nt | -0.21 | nt | -0.8
C/C(=N/NC(=O)c1cc2ccccc2cc1O)C1C(=O)c2ccccc2C1=O | 3 | 1.9 | -11 | -5.9* | nt | -0.57
CCOC(=O)N1CCN(C(=O)CSc2nnc(Cc3ccccc3)o2)CC1 | 0 | 1.1 | 2 | 0.37 | -0.95 | 0.026
CC1CCCN(c2ncnc3c2cnn3-c2ccccc2)C1 (stereo not drawn) | nt | nt | nt | -1.7 | -7.6* | 1.3
CCCN(CCC)C1=N/C(=C\c2ccco2)C(=O)N1c1ccccc1 | 27 | 1.4 | 7 | -4.9* | nt | -0.59
COc1ccc(-c2nc3cc(NC(=O)Cc4ccc(OC)c(OC)c4)ccc3o2)cc1 | 2 | 1.8 | -6 | -1.4 | -3.9* | 0.98
Cc1ccc(Nc2ncccc2C(=O)NCc2cccs2)c(C)c1 | 44* | 0.9 | -2 | -1.2 | nt | nt
CC(=O)NCCn1c(SCc2ccc(C)cc2)nc2ccccc2c1=O | 34* | 1.4 | 3 | -0.25 | nt | -0.59

Compound activity: PubChem BioAssay, several laboratories
